Here are results for eight compounds from PubChem BioAssay.

Assay [1] is described as follows: anti-His antibody binders, primary screen, artefact control for SMM control protein annotation, biochemical, small-molecule microarray, 635 nm fluorescence (AID 1128).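 Further: score merges feature fluorescence with signal-to-noise for each printed compound spot.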 The settings on record: anti-His Alexa647 antibody binding, higher = more signal.
For assay [2], the system named is Human papillomavirus type 1a E7 protein (residues 1-88). Kind of assay: HPV1a E7 small-molecule binders, primary screen, biochemical, small-molecule microarray, residues 1-88, 635 nm (AID 1129). As to conditions: small-molecule microarray binding, fluorescence 635 nm; higher = more signal.
Assay [3] addresses Focal adhesion kinase 1 (Homo sapiens) (UniProt Q05397). The experiment in a line: small-molecule microarray binders of FAK, primary screen, biochemical, 635/667 nm fluorescence, BSA, DTT (AID 1130).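 Further: composite of spot emission at 667 nm and signal to noise over triplicate slides.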 The settings on record: PTK2 binding, 635 nm fluorescence, higher = more signal.
Assay [4] relates to Fibrinogen (Alexa647-labelled). The experiment in a line: fibrinogen binders on compound microarrays, profiling panel, artefact control for SMM control-protein annotation, biochemical, small-molecule microarray, 635/667 nm fluorescence (AID 1131).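 Further: z-score merges 667 nm fluorescence with per-spot signal-to-noise over triplicate slides.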 As to conditions: fibrinogen-A647 binding fluorescence, higher = more signal.
For assay [5], the target named is Follistatin (Homo sapiens) (UniProt P19883). Kind of assay: follistatin binders on small-molecule microarrays, primary screen, biochemical, small-molecule microarray, 635/667 nm fluorescence (AID 1132). As to conditions: FST binding, 635 nm fluorescence, higher = more signal.
Assay [6] addresses Fibroblast growth factor 2 (Homo sapiens) (UniProt P09038). The experiment in a line: FGF2 binders on small-molecule microarrays, primary screen, biochemical, small-molecule microarray, 635/667 nm fluorescence (AID 1133). As to conditions: small-molecule microarray binding, FGF2, fluorescence 635/667; higher = more signal.
The nature of assay [7]: mitochondrial membrane potential change in A549 cells, profiling panel, cell-based, JC-1 fluorescence, basal, 24 h, 100 nL (AID 1138).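 Further: A549 lung adenocarcinoma cells under basal conditions with no added stimulus; test concentration not given here.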 As to conditions: higher = more signal.
The next assay has as its system Lefty1. The experiment in a line: Lefty1 binders on small-molecule microarrays, primary screen, biochemical, small-molecule microarray, 635/667 nm fluorescence (AID 1139). As to conditions: small-molecule microarray binding, fluorescence 635/667; higher = more signal.
In assay [8] the test system is wheat germ agglutinin (Triticum aestivum), Alexa647-labelled. Kind of assay: wheat germ agglutinin binders on compound microarrays, profiling panel, artefact control for SMM control-protein annotation, biochemical, small-molecule microarray, 635/667 nm fluorescence (AID 1140).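 Further: score merges 667 nm feature emission with signal to noise over triplicate slides.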 As to conditions: WGA-A647 binding, 635 nm fluorescence, higher = more signal.
Assay [9] deals with Luciferin 4-monooxygenase (Photinus pyralis) (UniProt P08659). Kind of assay: firefly luciferase enzyme inhibitors, primary screen, biochemical, luminescence, purified enzyme, 2006 set (AID 1141).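 Further: cell-free assay with purified firefly luciferase at 100 ng per well in PBS; test concentration not given here.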 The settings on record: SteadyGlo luminescence, 30 min, higher = more signal, called active from +8 up or from −8 down.
Assay [10] relates to Wnt5a (protein binding on small-molecule microarray). Kind of assay: Wnt5a binders on small-molecule microarray, primary screen, biophysical, 635/667 nm fluorescence (AID 1142).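 Further: fluorescence read at 667 nm with signal to noise per printed feature.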 The settings on record: 635 nm fluorescence, higher = more signal.
Assay [11] can be described thus: cell viability in Huh7 cells, primary screen, cytotoxicity control for HCV replication inhibitor project, CellTiter-Glo luminescence, basal, 48 h (AID 1143).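 Further: Huh7 hepatoma cells carrying a hepatitis C replication reporter with no stimulus; test concentration not given here.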 As to conditions: Huh7 HCV replicon, higher = more signal, called active from +8 up or from −8 down.
The nature of assay [12]: P. aeruginosa biofilm formation inhibitors, primary screen, PAO1 strain, BacTiter-Glo luminescence, LB-PBS (AID 1144). As to conditions: 12 h, higher = more signal.
The nature of assay [13]: CREB reporter modulators without forskolin, primary screen, cell-based, PC12, CRE-LacZ reporter, unstimulated (AID 1145). The settings on record: no forskolin, luminescence, 4.5 h, higher = more signal, called active from +8 up or from −8 down.
The nature of assay [14]: CREB reporter modulators under forskolin, primary screen, cell-based, PC12, CRE-LacZ reporter, forskolin-stimulated (AID 1146).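 Further: PC12 cells with 6xCRE LacZ reporter stimulated by forskolin 10 µM; beta-galactosidase reporter signal reflecting CREB driven transcription.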 The settings on record: luminescence, 4.5 h, higher = more signal, called active from +8 up or from −8 down.
Assay [15] deals with Streptavidin (Streptomyces avidinii) (UniProt P22629). The experiment in a line: streptavidin binders on small-molecule microarray, primary screen, artefact control for SMM compound annotation, biophysical, 635/667 nm fluorescence (AID 1147).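 Further: signal reflects streptavidin binding to arrayed compounds as a control protein.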 The settings on record: streptavidin binding, higher = more signal.
Assay [16] is described as follows: small-molecule binders of probe aInhba, primary screen, biochemical, small-molecule microarray, 635/667 nm fluorescence (AID 1148).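 Further: score merges 667nm spot fluorescence with signal-to-noise for antibody binding to printed compounds.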 As to conditions: higher = more signal.
Assay [17] has as its target Torsin-1A (Homo sapiens) (UniProt O14656). Kind of assay: torsin A binders from cell lysate, primary screen, small-molecule microarray, wild-type, 635/667 nm (AID 1149). The settings on record: COS7 hTOR1A-WT lysate, 635 nm fluorescence, higher = more signal.
Assay [18] has the same target. The experiment in a line: small-molecule binders of mutant TOR1A in lysate, primary screen, cell lysate, small-molecule microarray, COS7 lysate, 635/667 nm fluorescence (AID 1150).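 Further: score pools 667 nm emission and signal to noise measuring lysate protein binding.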 The settings on record: COS7 hTOR1A mutant lysate, 635 nm fluorescence, higher = more signal.
Assay [19] relates to Sonic hedgehog protein (Shh). Kind of assay: small-molecule binders of Shh protein, primary screen, biochemical, small-molecule microarray, 635/667 nm fluorescence (AID 1151).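 Further: Shh protein binding to compounds spotted on small-molecule microarray slides; score combines spot fluorescence intensity with signal-to-noise across triplicate slides.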 The settings on record: small-molecule microarray binding, 635 nm fluorescence; higher = more signal.

Activity calls are given as the source filed them. Unless noted, how the calls were made is not given here.

Sequence of Luciferin 4-monooxygenase (Photinus pyralis) (P08659 whole entry, looked up): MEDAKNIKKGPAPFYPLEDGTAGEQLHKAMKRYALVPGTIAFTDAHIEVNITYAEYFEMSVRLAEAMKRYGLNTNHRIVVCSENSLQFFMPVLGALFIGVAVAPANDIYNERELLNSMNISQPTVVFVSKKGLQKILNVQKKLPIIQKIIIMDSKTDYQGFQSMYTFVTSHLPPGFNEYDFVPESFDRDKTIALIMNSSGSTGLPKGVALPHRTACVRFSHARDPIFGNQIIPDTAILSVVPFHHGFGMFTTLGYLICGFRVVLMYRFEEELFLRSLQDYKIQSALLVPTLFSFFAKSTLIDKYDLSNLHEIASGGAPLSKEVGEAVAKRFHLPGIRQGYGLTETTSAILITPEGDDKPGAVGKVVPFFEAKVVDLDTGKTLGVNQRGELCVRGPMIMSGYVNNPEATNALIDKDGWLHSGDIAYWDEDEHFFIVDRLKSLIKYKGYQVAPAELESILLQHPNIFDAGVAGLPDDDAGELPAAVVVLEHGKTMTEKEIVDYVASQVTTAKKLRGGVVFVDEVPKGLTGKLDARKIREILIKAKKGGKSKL
Sequence of Fibroblast growth factor 2 (Homo sapiens) (P09038 whole entry, looked up): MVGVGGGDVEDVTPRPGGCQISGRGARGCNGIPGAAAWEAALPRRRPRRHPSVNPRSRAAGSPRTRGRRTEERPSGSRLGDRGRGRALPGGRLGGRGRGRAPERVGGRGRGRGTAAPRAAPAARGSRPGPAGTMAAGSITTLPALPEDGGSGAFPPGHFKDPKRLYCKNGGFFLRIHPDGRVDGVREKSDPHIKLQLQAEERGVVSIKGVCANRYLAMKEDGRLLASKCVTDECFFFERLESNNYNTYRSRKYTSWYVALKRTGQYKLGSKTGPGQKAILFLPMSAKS
Sequence of Torsin-1A (Homo sapiens) (O14656 whole entry, looked up): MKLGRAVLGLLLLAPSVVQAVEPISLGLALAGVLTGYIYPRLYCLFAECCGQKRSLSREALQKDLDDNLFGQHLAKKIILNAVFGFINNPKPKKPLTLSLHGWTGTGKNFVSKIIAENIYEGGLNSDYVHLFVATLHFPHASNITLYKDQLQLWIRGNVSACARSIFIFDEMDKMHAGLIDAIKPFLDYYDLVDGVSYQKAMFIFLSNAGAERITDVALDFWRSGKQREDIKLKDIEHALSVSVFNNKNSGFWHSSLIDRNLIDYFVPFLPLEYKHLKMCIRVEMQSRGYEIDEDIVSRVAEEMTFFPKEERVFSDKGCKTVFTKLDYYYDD
Sequence of Focal adhesion kinase 1 (Homo sapiens) (Q05397 whole entry, looked up): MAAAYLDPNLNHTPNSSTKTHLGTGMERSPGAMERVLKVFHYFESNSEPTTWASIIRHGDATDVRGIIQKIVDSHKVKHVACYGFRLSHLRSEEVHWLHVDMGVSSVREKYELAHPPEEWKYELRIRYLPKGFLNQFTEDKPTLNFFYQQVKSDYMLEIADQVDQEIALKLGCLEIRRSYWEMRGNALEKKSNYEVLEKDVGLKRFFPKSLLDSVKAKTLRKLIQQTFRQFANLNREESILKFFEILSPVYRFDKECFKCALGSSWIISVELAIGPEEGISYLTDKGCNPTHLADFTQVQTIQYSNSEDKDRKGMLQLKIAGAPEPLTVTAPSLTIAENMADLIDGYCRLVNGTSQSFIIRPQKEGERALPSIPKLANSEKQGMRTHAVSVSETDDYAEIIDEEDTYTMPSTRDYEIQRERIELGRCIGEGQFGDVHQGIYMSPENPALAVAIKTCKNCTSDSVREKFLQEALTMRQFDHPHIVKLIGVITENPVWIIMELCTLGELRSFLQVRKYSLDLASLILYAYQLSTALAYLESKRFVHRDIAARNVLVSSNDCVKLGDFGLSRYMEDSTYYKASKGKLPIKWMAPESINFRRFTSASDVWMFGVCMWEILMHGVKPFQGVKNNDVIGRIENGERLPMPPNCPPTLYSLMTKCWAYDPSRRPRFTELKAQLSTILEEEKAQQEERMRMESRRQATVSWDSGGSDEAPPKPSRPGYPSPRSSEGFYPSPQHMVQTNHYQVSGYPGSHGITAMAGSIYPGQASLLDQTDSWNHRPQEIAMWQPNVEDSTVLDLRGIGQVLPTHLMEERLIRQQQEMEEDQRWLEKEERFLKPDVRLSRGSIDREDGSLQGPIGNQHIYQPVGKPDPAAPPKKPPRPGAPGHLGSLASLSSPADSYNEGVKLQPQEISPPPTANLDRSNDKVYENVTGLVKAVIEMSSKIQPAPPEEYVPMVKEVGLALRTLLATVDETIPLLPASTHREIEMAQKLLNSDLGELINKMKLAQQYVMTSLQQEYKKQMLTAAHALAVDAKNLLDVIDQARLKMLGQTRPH
Sequence of Follistatin (Homo sapiens) (P19883 whole entry, looked up): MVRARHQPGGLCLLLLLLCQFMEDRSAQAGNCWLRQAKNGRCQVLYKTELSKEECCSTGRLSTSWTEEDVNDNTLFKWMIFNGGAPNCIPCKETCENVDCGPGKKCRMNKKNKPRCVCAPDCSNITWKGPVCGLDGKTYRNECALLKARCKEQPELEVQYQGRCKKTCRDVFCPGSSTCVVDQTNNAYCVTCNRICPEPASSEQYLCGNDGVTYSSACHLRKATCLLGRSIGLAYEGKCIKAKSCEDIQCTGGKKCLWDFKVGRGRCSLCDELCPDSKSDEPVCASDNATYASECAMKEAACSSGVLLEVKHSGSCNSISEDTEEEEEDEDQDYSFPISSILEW
Sequence of Streptavidin (Streptomyces avidinii) (P22629 whole entry, looked up): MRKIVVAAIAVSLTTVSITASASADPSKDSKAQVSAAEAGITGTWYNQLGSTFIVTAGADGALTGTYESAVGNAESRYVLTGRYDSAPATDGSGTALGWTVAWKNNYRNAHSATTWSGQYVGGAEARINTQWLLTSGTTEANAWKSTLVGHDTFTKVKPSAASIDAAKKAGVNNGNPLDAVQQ

Regarding `COc1ccc([Si](C)(C)[C@H]2[C@H](CC(=O)N3CCC[C@H]3CO)O[C@@]3(C(=O)N(Cc4cccc(N5CCOC5=O)c4)c4ccccc43)[C@@H]2C)cc1`, the composite z-score was 1.3 in [1]; 0.883 in [2]; 0.266 in [3]; 0.405 in [4]; 1.42 in assay [5]; 1.64 in assay [6]. Besides, the composite z-score was 1.47 with Lefty1; 0.149 in [8]; 0.307 in [10]; 0.0063 in assay [15]; -0.0468 in [16]; 0.716 in the assay with Torsin-1A (Homo sapiens) [17]. The composite z-score was found to be 0.58 in the assay with Torsin-1A (Homo sapiens) [18] and 1.99 in assay [19]. For the same compound, the z-score was 1.1 in assay [7]; 0.526 (inactive) in [9]; -5.09 (inactive) in assay [11]; 0.621 (inactive) in [12]; 0.395 (inactive) in [13]; -0.135 (inactive) in [14].

In the case of `COCCOC(=O)N1C(=O)[C@@]2(c3ccccc31)[C@H](c1ccc(OCCO)cc1)N1[C@H](c3ccccc3)[C@H](c3ccccc3)OC(=O)[C@H]1[C@@H]2C(=O)N1CCc2cc(OC)c(OC)cc2C1`, the composite z-score in assay [1] was 2.41; in [2] it was 1.2; in assay [3], 0.85; in [4], 0.958; in assay [5] it was 1.3; in [6], 1.38. The composite z-score was found to be 1.35 with Lefty1; 1.17 in [8]; 0.349 in assay [10]; 0.743 in assay [15]; 0.505 in assay [16]; 0.518 in the assay with Torsin-1A (Homo sapiens) [17]. Further, the composite z-score was 0.153 with Torsin-1A (Homo sapiens) [18] and 1.84 in assay [19]. Besides, the z-score in assay [7] is -0.0272; in [9], -0.603 (inactive); in assay [11], -2.12 (inactive); in assay [12], -1.28 (inactive); in assay [13], 0.623 (inactive); in assay [14], 2.12 (inactive).

`COc1ccc(C#Cc2ccc3c(c2)[C@]2(C(=O)N3)[C@H](c3ccc(O)cc3)N3[C@H](c4ccccc4)[C@H](c4ccccc4)OC(=O)[C@H]3[C@@H]2C(=O)N2CCc3cc(OC)c(OC)cc3C2)cc1`: the composite z-score in assay [1] stood at 0.645; in [2], 1.19; in assay [3], 0.174; in assay [4], 0.933; in assay [5], 1.15; in assay [6] it was 1.36. For the same compound, the composite z-score is 1.12 with Lefty1; 0.384 in [8]; 0.636 in assay [10]; 1.13 in assay [15]; -0.0521 in assay [16]; 0.135 in the assay with Torsin-1A (Homo sapiens) [17]. In addition, the composite z-score was found to be 0.0243 with Torsin-1A (Homo sapiens) [18] and 1.78 in [19]. Moreover, the z-score in assay [7] was -0.577; in [9], -0.798 (inactive); in [11], -0.678 (inactive); in [12] it was -0.0604 (inactive); in assay [13] it was 0.155 (inactive); in [14], 0.102 (inactive).

Consider `CC(C)OC(=O)C=C1C[C@@H](c2cccc(Cl)c2)O[C@@H](c2cccc(Cl)c2)O1`, for which the composite z-score in [1] was 1.72; in assay [2], 0.824; in assay [3], 0.526; in [4], -0.105; in assay [5], -0.545; in assay [6], -0.122. In addition, the composite z-score with Lefty1 was -1.1; in assay [8], 0.751; in assay [10], -0.0889; in assay [15], 0.776; in assay [16], 0.0956; in the assay with Torsin-1A (Homo sapiens) [17], 0.686. In addition, the composite z-score with Torsin-1A (Homo sapiens) [18] was -0.365; in assay [19] it was -1.16. The z-score is -0.143 in assay [7]; 0.924 (inactive) in [9]; -0.0636 (inactive) in assay [11]; -0.179 (inactive) in [12]; 0.192 (inactive) in [13]; 1.03 (inactive) in assay [14].

For `O=C1O[C@@H](c2ccccc2)[C@@H](c2ccccc2)N2[C@@H](c3ccccc3OCCO)[C@]3(C(=O)Nc4ccccc43)[C@@H](C(=O)O)[C@H]12`, the composite z-score in assay [1] is 0.969; in [2] it was 0.718; in assay [3], 0.66; in assay [4] it was 0.882; in assay [5] it was -0.0086; in assay [6] it was -0.166. Moreover, the composite z-score in the assay with Lefty1 is -0.474; in [8], 0.56; in assay [10], 0.205; in assay [15], 1.38; in [16] it was -0.103; with Torsin-1A (Homo sapiens) [17], 0.332. Also, the composite z-score with Torsin-1A (Homo sapiens) [18] was determined as 1.14; in assay [19], 0.0546. Also, the z-score was -0.184 in assay [7]; -1.55 (inactive) in assay [9]; -0.99 (inactive) in [11]; -0.0695 (inactive) in assay [12]; 0.568 (inactive) in assay [13]; 2.62 (inactive) in assay [14].

For the compound `COc1cc(CO)cc(I)c1O[C@H]1C=C(C(=O)NCCO)C[C@@H](N(C(=O)c2cc3ccccc3oc2=O)C2CCCCCC2)[C@@H]1O`, the composite z-score is 0.0786 in assay [1]; -0.832 in [2]; -0.314 in [3]; 0.138 in assay [4]; 0.625 in [5]; 1.32 in [6]. Besides, the composite z-score in the assay on Lefty1 is 0.803; in assay [8], 0.972; in [10] it was 0.021; in assay [15] it was 0.0378; in assay [16], -0.157; with Torsin-1A (Homo sapiens) [17], -0.113. Moreover, the composite z-score with Torsin-1A (Homo sapiens) [18] worked out at 0.347; in assay [19], 1.33. The z-score in [7] is -1.79; in assay [9] it was 0.93 (inactive); in [11], -2.46 (inactive); in assay [12] it was -0.269 (inactive); in [13], -0.153 (inactive); in assay [14], -0.94 (inactive).

With `CCN(CC)c1ccc(N2CC=CC34O[C@@H]5C=CCOC(=O)[C@@H]5[C@H]3C(=O)N(CCCCCCO)[C@@H]4C2=O)cc1` (stereo not given in full), the composite z-score in assay [1] was 0.449; in [2], -0.202; in assay [3], -0.148; in assay [4] it was -1.57; in assay [5], -0.0283; in assay [6] it was -0.666. For the same compound, the composite z-score in the assay with Lefty1 was 0.436; in assay [8], -0.0009; in [10], -0.452; in assay [15], -0.881; in [16] it was -0.154; with Torsin-1A (Homo sapiens) [17] it was 0.914. The results for the composite z-score (with Torsin-1A (Homo sapiens) [18]; in assay [19]) were 0.339 and -0.326, respectively. The z-score in [7] was 0.262; in assay [9], -3.88 (inactive); in assay [11], -0.289 (inactive); in [12] it was -0.593 (inactive); in assay [13], -0.488 (inactive); in assay [14], -1.57 (inactive).

For `[N-]=[N+]=Nc1ccccc1[C@H]1OC(c2ccc(OCCCO)cc2)=N[C@@]1(CCS(=O)(=O)c1ccccc1)C(=O)NCc1ccccc1`, the composite z-score stood at 1.18 in assay [1]; 1.24 in [2]; 0.341 in assay [3]; 1.04 in assay [4]; 1.34 in [5]; 0.694 in assay [6]. Moreover, the composite z-score with Lefty1 was 0.152; in [8] it was 0.697; in assay [10], 0.768; in assay [15] it was 1.47; in assay [16], 0.204; with Torsin-1A (Homo sapiens) [17] it was 0.503. The figures for the composite z-score (in the assay with Torsin-1A (Homo sapiens) [18]; in assay [19]) were 0.786 and 0.0239, respectively. Also, the z-score in assay [7] is 0.727; in assay [9], -7.61 (inactive); in [11], -2.65 (inactive); in [12], 0.0905 (inactive); in assay [13], 1.26 (inactive); in [14], -0.504 (inactive).
